High-throughput results from PubChem.
Six1-Eya2 inh: qHTS Assay for Inhibitors of the Six1/Eya2 Interaction | AlphaScreen GST-Six1/His-Eya2 binding, biochemical; hits give low values | activity change, % (test concentration not listed) | Homeobox protein SIX1 (Homo sapiens) + Protein phosphatase EYA2 (Homo sapiens), … | hit rate 0.56% among 360,000; in the data active = activity change below about -65%; inconclusive = mostly about -30% to -63%
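GST-Six1 + His-Eya2 (5X stock: 250/500 nM); Tris pH 8.0, 300 mM NaCl, 0.05% BSA, 0.02% Tween 20; GSH donor/Ni acceptor beads; 1 h 37 °C dark; AlphaScreen readout.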
TDP1 block: qHTS Assay for Inhibitors of Tyrosyl-DNA Phosphodiesterase (TDP1); Potency, µM (top dose mostly 130 µM), without a hit: top-dose activity change, negative = inhibition, usual class: inhibitors; recombinant TDP1, AlphaScreen DNA substrate cleavage; hit rate 0.28% among 350,000; Tyrosyl-DNA phosphodiesterase 1 (Homo sapiens), Q9NUW8; note: potency is the fitted concentration of half-maximal effect; nearly all actives have a fitted effect of over 40% in size
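Signal: AlphaScreen proximity between streptavidin donor and anti-FITC acceptor beads on intact substrate. Reaction: Tdp1 1 nM, substrate 15 nM final, 5 min RT after 15 min compound preincubation.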
CtBP-E1A blk: qHTS Assay for Inhibitors of the CtBP/E1A Interaction. CtBP / adenovirus E1A interaction (AlphaScreen). AlphaScreen GST-E1A/His-CtBP binding, 1536-well; hits give low values. activity change, % (no concentration beside the values). hit rate 0.49% among 340,000; in the data active = activity change below about -65%; inconclusive = mostly about -30% to -63%
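GST-E1A and His-tagged CtBP (125 nM each as 5X stock) were preincubated with pin-transferred compound for 2 h at 37 °C in the dark, then glutathione donor and nickel acceptor beads were added for 1 h before AlphaScreen reading.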
TDP1 cell CPT: qHTS for Inhibitors of human tyrosyl-DNA phosphodiesterase 1 (TDP1): qHTS in cells in presence of CPT; chicken DT40 Tdp1-/-;hTDP1 cells + 20 nM CPT, ATP luminescence, 48 h; Potency, µM (doses to about 46.2 µM), for the others: at the top dose activity change, negative = growth inhibition, most hits filed as inhibitors; hit rate 12% among 420,000; note: potency is the fitted concentration of half-maximal effect; nearly all actives have a fitted effect of over 55% in size
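Cell growth measured by CellTiter-Glo luminescence after a minimum 48 h, 37 C compound exposure with 20 nM CPT in Tdp1-knockout DT40 cells stably expressing hTDP1, seeded 400/well; qHTS titration format.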
IL-1B inflam inh: qHTS for Inhibitors of Inflammasome Signaling: IL-1-beta AlphaLISA Primary Screen | AID 743279, 2014 | hit rate 4.7% among 360,000 | activity change, % at 57.5 µM | THP-1 LPS/ATP IL-1B secretion, AlphaLISA, 16 h; hits give low values; in the data active = activity change below about -50%; inconclusive = mostly about -30% to -49%
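THP-1 cells pretreated 1 hr with compounds (up to 57.5 uM final), then stimulated with LPS (250 ng/mL final) plus ATP (1.25 mM final); secreted IL-1B measured by AlphaLISA after 16 hr, decreased signal indicating inhibition.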
DT40 TDP1 no CPT: qHTS for Inhibitors of human tyrosyl-DNA phosphodiesterase 1 (TDP1): qHTS in cells in absence of CPT; DT40 Tdp1-/- hTDP1 cells, no CPT, ATP luminescence, 48 h; Potency, µM (titrated, usually from 46.2 µM), without a hit: top-dose activity change, negative = growth inhibition, actives largely listed as inhibitors; hit rate 15% among 420,000; note: potency is the fitted concentration of half-maximal effect; nearly all actives have a fitted effect of over 55% in size
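Chicken DT40 Tdp1-/- cells complemented with human TDP1, screened without camptothecin (DMSO vehicle only), 400 cells/well. Compounds pin-transferred, cells incubated at 37 °C for at least 48 hr. Growth read as ATP-dependent luminescence (CellTiter-Glo, 30 min at RT).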
The depositor's hits bear a star; ? = inconclusive; nt = no result given; [ ] = dose if it differs, or a comment. An excerpt weighted towards active compounds, which were near 18% of everything screened. Unless noted, calls come from the whole dose curve; as a rule, active = well fitted curve in the direction sought with a large enough effect; inconclusive = small, poorly fitted or top-dose-only effect, or another doubt; inactive = no such curve, though single readings can be large; an effect the other way counts as inactive or inconclusive. % is set by controls: 0 for no effect and ±100 for the full control effect.

SMILES | Six1-Eya2 inh | TDP1 block | CtBP-E1A blk | TDP1 cell CPT | IL-1B inflam inh | DT40 TDP1 no CPT
CC(C)Cn1c(-c2cc(Br)ccc2F)nc2c1c(=O)[nH]c(=O)n2CC(C)C | -3 | 4% | -2 | 8% | -6 | ?
COc1cc(/C=C/c2ccccc2)oc(=O)c1 | nt | -3% | nt | nt | nt | nt
Cc1cc(C)cc(OCC(=O)OC/C(O)=C(\C#N)c2nc3ccccc3[nH]2)c1 | -11 | 0% | -21 | ? | -98* | 21µM*
COC(=O)c1c(NC(=O)c2ccccc2)sc2c1CC(C)(C)NC2(C)C | 0 | nt | 6 | -24% | -3 | -1%
Cc1cccc(C(=O)NC(=S)Nc2ccc(S(=O)(=O)N3CCN(C)CC3)cc2)c1 | -27 | 8% | -7 | ? | 0 | 23µM*
O=C(C1CC(=O)N(c2ccc3c(c2)OCCO3)C1)N1CCN(c2cccc(C(F)(F)F)c2)CC1 (stereo unspecified) | -1 | 1% | -5 | ? | -13 | 23µM*
Cc1ccc(CSc2nc3cccnc3n2Cc2ccc(C(=O)NCc3cccs3)cc2)cc1 | nt | 4% | nt | -28% | nt | -3%
COc1cccc(NC(=O)CCCCCN2C(=O)[C@@H]3Cc4ccccc4CN3C2=O)c1 | 0 | 1% | 7 | ? | 1 | ?
Cc1ccc(Cl)cc1NS(=O)(=O)c1cn(C)nc1C | 5 | 4% | 9 | -14% | 19 | 26%
CCc1cc2c(=O)c(-c3cnn(-c4ccccc4)c3)c(C)oc2cc1OCC(=O)Nc1cccc(C)c1 | 0 | 0% | 4 | 3.3µM* | -1 | 5.2µM*
CC(N)c1csc(Nc2nccc(C(F)(F)F)n2)n1 (stereo unspecified) | ? | nt | ? | 5% | 4 | ?
Cc1ccc(-n2nc(C)c3c(C)onc3c2=O)cc1 | 2 | 6% | nt | 3% | 5 | ?
COc1ccccc1NC(=O)CN1CCN(CC(=O)Nc2ccc(F)c(F)c2)CC1 | nt | 5% | nt | ? | nt | ?
C=CC[C@@H](Cc1ccc(F)cc1)C(=O)OC[C@@H]1CCCN1C(=O)[C@@H](CC=C)CC(=O)N[C@@H](CO)Cc1ccccc1 | -3 | -1% | -19 | ? | -10 | 18µM*
CCOC(=O)N1CCC(NC(=O)Cn2nc(Cc3ccncc3)c3ccccc3c2=O)CC1 | 3 | 4% | -3 | -2% | 0 | -20%
Cc1c(C(=O)NCc2ccc(F)cc2)oc2ccc(S(=O)(=O)N3CCOCC3)cc12 | -4 | 6% | -11 | ? | -22 | 15µM*
CC(=O)O[C@@H]1[C@H](OC(=O)CC(C)C)c2c(ccc3ccc(=O)oc23)OC1(C)C | -10 | 4% | 0 | 26µM* | -2 | ?
CCN(CC)CCn1c(-c2ccccc2)csc1=Nc1ccccc1 | nt | -5%[12.3 µM] | nt | ? | nt | 16µM*
CCOc1ccccc1NC(=O)CN1C(=O)CC(c2ccc(C)c(C)c2)=Nc2ccccc21 | nt | 6% | nt | -6% | nt | -14%
CC(C)NC(=O)C12CC3CC(C1)CC(C(=O)NC(C)C)(C3)C2 | 4 | 5% | 0 | -2% | 0 | 17%
COc1ccccc1NS(=O)(=O)c1ccc(C)c(C(=O)NCC(c2ccco2)N2CCCCC2)c1 (stereo unspecified) | -3 | 4% | -4 | ? | 16 | ?
O=C(NNc1cccc(Cl)n1)c1ccccc1CC[N+](=O)[O-] | 3 | -3% | 7 | 10µM* | -9 | ?
CS(=O)(=O)c1nc(S(=O)(=O)c2ccc(Cl)cc2)c(N2CCN(CCO)CC2)s1 | 2 | 0% | 3 | ? | -68* | 6%
CCOC(=O)c1cnc2c(C)cc(Cl)cc2c1NCCCN1CCOCC1 | -2 | 1% | 6 | -25% | -73* | ?
COc1ccc(C(=O)OCC(=O)NC2CC2)cc1S(=O)(=O)N1CCOCC1 | 5 | 5% | 2 | 0% | 0 | -7%
SMILES | Six1-Eya2 inh | TDP1 block | CtBP-E1A blk | TDP1 cell CPT | IL-1B inflam inh | DT40 TDP1 no CPT
CC1CCC(NC(=O)C(Cc2ccccc2)n2cccc2)CC1 (stereo unspecified) | -7 | 5% | 1 | ? | -26 | ?
Cc1cc(C)n(-c2nc(NCCC(C)C)c3c4c(sc3n2)COC(C)(C)C4)n1 | -8 | 0% | -3 | 9.2µM* | -2 | 16µM*
CC(C)c1cccc(C(C)C)c1NC(=S)Nc1cccc(Cl)c1 | -3 | 0% | -7 | ? | nt | 21µM*
CCOc1ccc(NC(=O)CCC(=O)N2CCSc3ccccc32)cc1 | -5 | -3% | 0 | 16µM* | 0 | 16µM*
CC1CCN(c2nc3ccc(C(=O)NCc4ccccc4Cl)cc3s2)CC1 | nt | 8% | nt | ? | nt | 21µM*
Cc1ccsc1C(=O)OCc1cc(=O)n2ccsc2n1 | -7 | -16% | 0 | ? | 29 | -19%
CN(Cc1ccccc1)c1ccc(/C=C/c2nc3ccccc3s2)cc1 | nt | nt | nt | 0.32µM* | nt | 0.1µM*
Cn1c(=O)c2cc(NC(=O)Cc3cccc4ccccc34)ccc2n1-c1ccccc1 | -2 | nt | 1 | 16µM* | 30 | 21µM*
CN(C)c1ccc(NC(=O)C(=O)C2C(=O)Nc3ccccc32)cc1 (stereo unspecified) | 5 | 1% | -20 | -21% | -4 | -22%
CCC(=O)c1ccc(OCCSc2ncccn2)cc1 | 7 | 8% | 11 | ? | -6 | 18µM*
O=C(NCCSc1ccc(Cl)cc1)c1ccco1 | -3 | 7% | -1 | -2% | 0 | -12%
